Screening data from PubChem.
This is a sample that favours compounds with a hit; in the whole collection about 3.4% have one here.
FBW7 act: human FBW7 E3 ligase activation, primary screen. Q969H0. AlphaScreen FBW7–phospho-cyclin E peptide binding, activator screen. normalized activity (activation), % at 26.1 µM. 0.13% of 650,000 active; in the data active means normalized activity above about 1.9%;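 further: purified mutant Fbw7 with reduced substrate affinity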
GPR151 ag: activates the human receptor GPR151; activation, % at 11.2 µM; 1% of 650,000 active; Q8TDV0; PathHunter beta-arrestin GPR151 cells, luminescence; in the data active means activation above about 4.9%
MITF primary: human MITF inhibition, primary screen; AlphaScreen MITF homodimerization, bead proximity signal; inhibition, % at 2.6 µM; 0.91% of 650,000 active; AID 1259374; in the data active means inhibition above about 50%
TEAD-YAP block: TEAD-YAP interaction inhibition | AID 1259422 | 1.4% of 640,000 active | HEK-TIYL cells, TEAD-Gal4/YAP UAS-luciferase luminescence | inhibition, % at 9.12 µM; in the data active means inhibition above about 32%
MITF inh conf: confirmation of human MITF inhibitors | AlphaScreen MITF homodimerization, biotin/His-MITF beads | inhibition, % at 2.6 µM | 16% of 4,700 active | shares compounds with MITF primary | AID 1259372;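 active means inhibition above a cutoff derived from the DMSO control wells, cut at about 28% in these data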;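 further: inhibitors lower the bead chemiluminescence by keeping MITF from dimerizing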
AS interf DR: AlphaScreen optical interference, dose response counter-screen | shares compounds with MITF primary | AlphaScreen optical interference counterscreen, cell-free | IC50, µM | 6% of 480 active | AID 1259373; call rule not given here
AlphaScreen intf2: AlphaScreen optical interference, counter-screen. LysRS AlphaScreen counterscreen, signal interference, triplicate. inhibition, % at 2.6 µM. AID 1259376. shares compounds with MITF primary. 7.6% of 4,700 active;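 active means inhibition above a cutoff derived from the DMSO control wells, cut at about 30% in these data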
Of the large screens only hits and unclear results are named; the others gave an inactive call (follow-up assays come after a bar, where shown).

Cc1cccc(C(=O)N/N=C/c2ccccc2F)c1	none
COc1cc(/C=C2\C(C)=C([N+](=O)[O-])CS2(=O)=O)ccc1O	MITF primary 87.3 | MITF inh conf 75.7 | AS interf DR inactive | AlphaScreen intf2 inactive
O=C1CNS(=O)(=O)c2ccccc2N1	MITF primary 59 | MITF inh conf inactive | AlphaScreen intf2 inactive
COC(=O)c1ccc(OCCCCN2CC(C)OC(C)C2)cc1 (stereo not given)	MITF primary 54 | MITF inh conf inactive | AlphaScreen intf2 inactive
Cc1sc2c(c1C)CN(CC1COc3ccccc3O1)CN2C(=O)c1ccco1 (stereo not given)	none
O=S(=O)(c1ccc(F)cc1)N1CCN(Cc2cccc(Br)c2)CC1	MITF primary 60 | MITF inh conf inactive | AlphaScreen intf2 inactive
COc1ccc(CNCc2ccccc2)cc1OC	none
c1cncc(CN2CCN(Cc3ccc4ccccc4c3)CC2)c1	MITF primary 80.5 | MITF inh conf inactive | AlphaScreen intf2 inactive
CC(=O)c1ccc(N=Cc2nc(-c3cccc4ccccc34)oc2O)cc1	none
CN1CCN(/N=C/c2c(O)[nH]c3ccccc23)CC1	none
c1cnc(Nc2nc(NCc3cccnc3)c3ncn(-c4ccsc4)c3n2)nc1	none
CC(O)CNCCCOc1ccc(Cl)cc1C(C)(C)C (stereo not given)	MITF primary 52.4 | MITF inh conf inactive | AlphaScreen intf2 57.2
O=C(Cn1nnc(-c2ccc(N3CCOCC3)cc2)n1)NCCc1c[nH]c2ccccc12	none
CCCOc1ccc(N)cc1N	MITF primary 56.6 | MITF inh conf 110.2 | AS interf DR inactive | AlphaScreen intf2 inactive
CCOC(=O)c1cnc2ccccc2c1Nc1ccc(C)c(C)c1	MITF primary 54.4 | MITF inh conf inactive | AlphaScreen intf2 inactive
COc1cc(OC)c(/C=C2/NC(=O)N(CC(=O)Nc3cccc(C)c3)C2=O)c(OC)c1	none
COc1ccc2[nH]c(C)c(CCNC(=O)c3ccc(C)c([N+](=O)[O-])c3)c2c1	none
O=C(NC(=S)Nc1ccc(Br)cc1F)c1cccs1	none
COc1ccc2ccccc2c1/C=C1\SC(=S)NC1=O	none
O=C(CN1CCCCC1)Nc1ccccc1N1CCOCC1	MITF primary 59.5 | MITF inh conf inactive | AlphaScreen intf2 inactive
CN(C)c1cccc(Nc2ccc(-c3ccccc3C=O)cn2)c1	MITF primary 63 | MITF inh conf 56 | AlphaScreen intf2 61
O=C(CSc1nnc2c(n1)[nH]c1ccccc12)Nc1ccccc1F	none
Clc1cccc(CN2CCN(C3CCCCC3)CC2)c1	MITF primary 74.1 | MITF inh conf inactive | AlphaScreen intf2 inactive
COc1ccccc1N1CCN(CC(=O)c2ccc(F)cc2)CC1	MITF primary 69 | MITF inh conf inactive | AlphaScreen intf2 inactive
CCn1cc(CN2CCN(CC(C)C)C(CCO)C2)c(C)n1 (stereo not given)	none
NC(=O)C1CCN(Cc2ccc(Cl)c(Cl)c2)CC1	MITF primary 53 | MITF inh conf inactive | AlphaScreen intf2 inactive
CN1CCN(C(=O)c2ccc(-c3nc(Nc4ccccc4)c4ncn(C5CCCCC5)c4n3)cc2)CC1	MITF primary 75 | MITF inh conf 41 | AS interf DR inactive | AlphaScreen intf2 inactive
Cc1ccc2oc(-c3ccc(C(=O)Nc4ccc(NC(=O)C(C)(C)C)cc4)cc3)nc2c1	none
Fc1cccc(-c2nc3ccccc3[nH]2)c1	none
CCCCNCCOCCOc1cccc(Cl)c1	MITF primary 80 | MITF inh conf inactive | AlphaScreen intf2 inactive
C=CCc1cc(OC)ccc1OCCN1CCN(C)CC1	MITF primary 67 | MITF inh conf inactive | AlphaScreen intf2 inactive
CCC(=O)Nc1nnc(-c2ccc3c(c2)CCCC3)o1	none
CN1CCCc2cc(C(CNS(=O)(=O)c3ccc(Cl)cc3)N3CCOCC3)ccc21 (stereo not given)	none
COc1cc(OC)nc(Oc2ccccc2/C=N/N(C)C)n1	none
CC(=O)CC1=C(C(=O)O)N2C(=O)C(N)C2SC1 (stereo not given)	MITF primary 60.6 | MITF inh conf 29.7 | AS interf DR inactive | AlphaScreen intf2 inactive
N/C(=N\OC(=O)Oc1ccccc1)c1cccnc1	none
CCN1CCN(CCOCCOc2ccc(CCC(C)=O)cc2)CC1	MITF primary 66 | MITF inh conf inactive | AlphaScreen intf2 inactive
CCOc1ccc(OCCOCCN2CCOCC2)cc1	none
